By Inhibition is commonly meant the percentage by which the read-out fell short of the control. Lower therefore signals a weak effect.

Screen size: about 21,000 compounds; fewer than 10 showed an effect of 50% or more. The list is a sample of the results. Entries with a potency or affinity are not part of this list.

The assay deals with Acinetobacter baumannii. The note with it: Concentration 20 uM; ASSAY_TEST Inhibition of Bacterial Growth; detection method Absorption (OD600); MEDIA CAMHB; plate type 384well; NBS; CORNING #3640; time 18 hr.
On to `O=C(CN1CCOCC1)Nc1ccc2ncnc(Nc3ccc(OCc4cccc(F)c4)c(Cl)c3)c2c1`, for which the Inhibition is on record as 8.91%. In turn, `Cl.O=C(Nc1ccc(N2CCNCC2)nc1)c1oc(-c2ccccc2)nc1C(F)(F)F` yielded an Inhibition of 4.8%.

The record behind these values is ChEMBL document CHEMBL4513149, “CO-ADD screening of MMV (CH) - MMV compounds” (2021).
